Assay outcomes: PubChem BioAssay, several laboratories
A selection: hits, their analogues and other compounds. The true share with any hit is near 3.5%.
DNMT1 block = inhibitors of human DNMT1. hit rate 0.83% among 360,000. DNMT1 molecular beacon, Hinp1I cleavage, fluorescence. P26358. inhibition (reported as % activation of signal), % at 10 µM; in the data active = inhibition above about 50%
Target sequence (P26358 504-1616 limits assumed): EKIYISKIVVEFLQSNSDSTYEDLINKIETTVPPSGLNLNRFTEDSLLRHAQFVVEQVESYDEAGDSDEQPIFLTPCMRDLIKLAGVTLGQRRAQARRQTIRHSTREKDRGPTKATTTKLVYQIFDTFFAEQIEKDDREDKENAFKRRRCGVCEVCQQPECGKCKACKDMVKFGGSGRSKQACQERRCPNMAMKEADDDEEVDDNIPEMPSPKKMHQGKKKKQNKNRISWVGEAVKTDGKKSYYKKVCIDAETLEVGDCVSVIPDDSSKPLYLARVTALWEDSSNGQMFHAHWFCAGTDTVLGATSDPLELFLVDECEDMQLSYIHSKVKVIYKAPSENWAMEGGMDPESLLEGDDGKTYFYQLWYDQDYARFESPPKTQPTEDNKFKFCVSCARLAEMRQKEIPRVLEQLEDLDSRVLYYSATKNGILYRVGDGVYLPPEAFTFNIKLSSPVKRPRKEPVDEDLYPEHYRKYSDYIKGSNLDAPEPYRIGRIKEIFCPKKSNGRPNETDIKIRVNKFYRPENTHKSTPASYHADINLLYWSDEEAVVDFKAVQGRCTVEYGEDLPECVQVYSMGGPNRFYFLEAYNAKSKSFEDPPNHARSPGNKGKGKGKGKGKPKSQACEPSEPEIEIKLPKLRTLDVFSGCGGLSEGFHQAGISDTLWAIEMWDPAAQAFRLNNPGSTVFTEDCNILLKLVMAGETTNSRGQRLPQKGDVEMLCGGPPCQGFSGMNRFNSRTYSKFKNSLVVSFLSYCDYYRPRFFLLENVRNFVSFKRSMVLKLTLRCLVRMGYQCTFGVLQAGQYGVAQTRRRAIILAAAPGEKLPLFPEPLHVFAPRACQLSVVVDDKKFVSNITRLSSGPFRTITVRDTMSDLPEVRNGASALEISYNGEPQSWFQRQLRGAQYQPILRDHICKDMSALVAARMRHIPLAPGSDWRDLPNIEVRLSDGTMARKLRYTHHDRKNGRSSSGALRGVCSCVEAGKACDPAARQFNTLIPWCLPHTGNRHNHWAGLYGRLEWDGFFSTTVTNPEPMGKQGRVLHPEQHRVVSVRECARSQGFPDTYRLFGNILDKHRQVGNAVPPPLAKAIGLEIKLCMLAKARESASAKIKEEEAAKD
rCAG binder = binds r(CAG) RNA repeats | r(CAG) RNA repeat, TO-PRO-1 dye displacement fluorescence | inhibition, % at 3 µM | hit rate 1.3% among 370,000 | AID 651821;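 active = inhibition above the plate cutoff, the mean of all test compounds on that plate plus 3 SD, cut at about 35% in these data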;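 note: 0% = DMSO alone and 100% = 100 µM mitoxantrone as full dye displacement; higher means more dye released from RNA so lower well fluorescence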
PG9 binder = PG9 antibody binding by small molecule; TR-FRET gp120-PG9 antibody binding; inhibition, % at 6.7 µM; hit rate 0.43% among 360,000; AID 624416; in the data active = inhibition above about 8.5%
UHRF1 binding = UHRF1 methyl-DNA binding inhibition | Q96T88 | UHRF1 binding to methylated oligo, TR-FRET | inhibition, % at 4.4 µM | AID 687016 | hit rate 0.75% among 370,000; in the data active = inhibition above about 21%;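 note: UHRF1 SRA domain binding a hemimethylated CpG hairpin DNA probe; 0% = median of test compound wells and 100% = reference inhibitor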
MBD2 inh = inhibitors of human MBD2 binding to methylated oligonucleotide | Q9UBB5 | inhibition, % at 4.4 µM | hit rate 0.31% among 370,000 | TR-FRET | AID 686964; in the data active = inhibition above about 13%
LEDGF integ inh = blocks HIV-1 LEDGF/p75-dependent DNA integration | TR-FRET IN-LEDGF/p75 DNA integration, Eu/Cy5 | inhibition, % at 3.7 µM | hit rate 0.64% among 370,000 | AID 743269;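 active = inhibition above the screen-wide mean plus 3 SD, cut at about 13% in these data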;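 note: signal is the Cy5 over europium emission ratio at 671 and 618 nm; 0% = plate median of compound wells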
DNMT1 confirm = DNMT1 inhibition confirmation, single concentration | DNMT1 molecular beacon HinP1I cleavage, fluorescence | hit rate 8% among 2,300 | inhibition, % at 10 µM | AID 602385 | shares compounds with DNMT1 block;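 active = average inhibition of at least 30% in the single-concentration confirmation test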
Beacon interf = shows spectral interference in the DNMT1 beacon assay; shares compounds with DNMT1 block; DNMT1 molecular beacon spectral interference counterscreen, fluorescence 485/520; activation (fluorescence interference), % at 10 µM; hit rate 1% among 2,300;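 active = activation of at least 30% at 10 µM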;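 note: DNMT1 catalytic domain with a HinP1I cleavage step and a FAM/dabcyl DNA beacon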
* hit, by the source's call; . = no result given.

SMILES	DNMT1 block	rCAG binder	PG9 binder	UHRF1 binding	MBD2 inh	LEDGF integ inh	DNMT1 confirm	Beacon interf
COC(=O)[C@H]1C[C@@]2(C#N)c3ccccc3N(C(=O)OC(C)(C)C)[C@H]2N1C(=O)OC(C)(C)C	.	-1.3	.	-2.1	-6.7	6.7	.	.
Cc1ccccc1NC(=O)Cn1nnc(S(=O)(=O)c2ccc(C(C)(C)C)cc2)c1N	60.6*	5.5	-0.1	0.6	4.5	-4.2	-1.3	2.3
N#CCSc1nnc(-c2ccc(F)cc2)n1N	91.8*	0.7	-0.9	-1.6	-4.4	1.3	4.7	4.5
COc1ccc(/C=C/C(=O)NC(=S)Nc2cc3oc4ccccc4c3cc2OC)cc1	57.1*	4.8	-1.9	6.1	2.7	2.9	0.4	-10.1
NC(=O)c1ccccc1NC(=O)c1ccccc1Cl	-0.3	4.5	0.2	6.1	2.0	4.0	.	.
COc1ccccc1Cc1c(-c2ccco2)nc2ccc(Br)cn12	71.1*	26.2	-2.1	0.8	0.4	3.2	3.0	3.8
CCc1nnc(NC(=O)CSc2nc(-c3ccccc3)cc(-c3ccc(F)cc3)c2C#N)s1	51.7*	4.2	-0.2	-4.8	1.1	1.3	-0.1	0.8
C[C@@H]1C(=O)N2N=Cc3cc4ccccc4cc3[C@H]2N2N=Cc3cc4ccccc4cc3[C@@H]12	.	8.0	.	6.1	4.0	-0.4	.	.
COc1ccc(CCC(=O)NCc2ccc3c(c2)OCO3)cc1	-0.4	-0.1	0.9	-3.1	2.9	-2.1	.	.
Cc1nc(SCC(=O)Nc2nc3ccccc3s2)c(C#N)c(C)c1C	0.4	2.6	-1.8	-0.5	0.9	-6.3	.	.
COc1ccc2cc(C(=O)Nc3ccc(Cl)cc3)sc(=O)c2c1OC	57.0*	7.8	-2.2	1.2	-3.3	6.1	14.4	0.2
CCCCN1C(=O)c2ccccc2NC1c1ccc(OC)c(COc2ccc(NC(C)=O)cc2)c1 (stereo not given)	.	.	.	0.6	0.8	-6.9	.	.
O=C(N/N=C/c1ccc(Br)cc1)c1ccc(NC(=O)c2ccccc2)cc1	73.7*	1.4	-2.1	-0.3	-4.0	1.7	-0.7	-6.5
C[C@H]1[C@@H](c2ccccc2)Oc2c(Cl)cccc2S(=O)(=O)N1C	.	2.2	-0.3	-0.8	2.5	-4.5	.	.
C/C(=C\c1ccc(C(=O)O)cc1)c1ccc2c(c1)C(C)(C)CCC2(C)C	51.9*	10.6	0.9	2.6	2.9	2.9	21.1	0.1
COc1ccc(-c2csc(NC(=O)CSc3nc(C)cs3)n2)cc1	-5.4	0.9	0.1	1.3	-3.1	0.6	.	.
Cc1[nH][nH]c(=O)c1C(c1cc2c(cc1Br)OCO2)c1c(C)[nH][nH]c1=O	-17.3	3.1	0.7	-10.3	1.2	-0.4	.	.
CCOC(=O)Cc1csc(SCC(=O)Nc2sc3c(c2C(N)=O)CCC3)n1	95.0*	10.8	0.6	2.1	7.2	1.2	10.5	-2.6
COc1cc(/C=N/NC(=O)c2ccc(NS(=O)(=O)c3cccs3)cc2)cc(OC)c1O	5.2	7.6	-5.3	0.5	-0.4	6.4	.	.
CC(SC(C)C(=O)NN=Cc1cccc(Cl)c1)C(=O)NN=Cc1cccc(Cl)c1 (stereo not given)	64.8*	1.8	-0.9	2.0	-2.1	-0.9	5.5	6.6
O=C(NCCSc1c[nH]c2ccccc12)c1ccc(Br)o1	-5.6	2.8	-0.1	-1.0	1.4	2.2	.	.
O=C(OCC(=O)N1CCN(C(=O)c2ccco2)CC1)c1cncc(Br)c1	-0.8	2.4	2.7	1.8	2.8	-1.3	.	.
C/C(=N\NC(=O)CSCc1ccc([N+](=O)[O-])cc1)c1ccccc1O	0.8	21.9	-0.8	2.5	1.2	-1.6	.	.
Cc1cc(=O)oc2cc(NC(=O)c3cccc(F)c3)ccc12	58.3*	2.0	2.3	-4.1	-5.1	-1.5	0.3	-0.3
Cc1ccc(NC(=O)Cn2cnc(C(=O)Nc3ccc(C)c(C)c3)n2)cc1C	51.8*	-0.4	0.1	-1.1	2.2	-7.6	1.9	3.0
O=c1c2c([nH]c3ccccc13)CCCC2	1.3	1.3	1.6	0.4	0.1	-1.0	.	.
